CFTR F508del cor: CFTR F508del correction in bronchial cells. activity (quench increase), % at 7.58 µM. CFBE cells, YFP halide quenching; stimulated with forskolin plus potentiator P3; % fluorescence drop versus neutral controls. hit rate 0.36% among 350,000;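 active = mean added fluorescence quench of at least 8% versus neutral control, with both replicates also reaching 8%; inconclusive = only one of the mean or replicate conditions met; inactive = mean below 8% and not both replicates reaching 8%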;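 note: cells transiently co-express mutant CFTR-F508del with the halide-sensitive YFP; corrector assay measuring rescue of mutant channel to the surface after 24 h compound exposure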
697 NFkB inh: inhibitors of the PMA/ionomycin-induced NF-kB reporter in 697 B cells; 697 B-cell NF-kB luciferase reporter, 16 h; hit rate 0.33% among 330,000; inhibition, % at 4 µM; in the data active = inhibition above about 35%
HIF activator: HIF pathway transcriptional activation. U2OS HRE-luciferase reporter, luminescence; normalized: DMSO 0%, desferrioxamine 100%. activation, % at 7.5 µM (by protocol). hit rate 0.32% among 300,000;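 active = mean activation of at least 10% of the iron chelator positive control signal, with at least half of replicates also reaching 10%; inconclusive = mean and replicate majority disagree about reaching 10%; inactive = mean and most replicates under 10%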
Jurkat NFkB inh: inhibitors of the PMA/ionomycin-induced NF-kB reporter in Jurkat cells. PMA/ionomycin-induced NF-kB luciferase reporter, luminescence. inhibition, % at 4 µM. hit rate 0.53% among 330,000; in the data active = inhibition above about 50%
Jurkat NFkB conf: lowers PMA/ionomycin-induced NF-kB signal in Jurkat cells; shares compounds with Jurkat NFkB inh; Jurkat NF-kB luciferase, 16 h; inhibition, % at 4 µM; hit rate 27% among 2,700; AID 435020;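 active = inhibition reaching about 45% at 4 µM in either replicate, limit read from the data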;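 note: plate controls were PMA/ionomycin stimulated DMSO wells for no effect and unstimulated DMSO wells for full effect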
The depositor's hits bear a star; ? = inconclusive; / = no result given. Most compounds without a hit are left out; they make up all but 0.93% or so of the library.

SMILES	CFTR F508del cor	697 NFkB inh	HIF activator	Jurkat NFkB inh	Jurkat NFkB conf
Cc1ccccc1-n1nnnc1Sc1nnnn1-c1ccccc1	/	-74	/	30	/
Cc1ccc(/C=C/C(=O)c2c(C)nc3ccccn23)cc1	/	-177	1	-132	/
O=c1cc(-c2ccccc2)[nH]c2ccccc12	/	-14	1	55*	40
C[C@H](CO)N1C[C@H](C)[C@H](CN(C)S(=O)(=O)c2ccccc2)Oc2ncc(-c3cccc(C(=O)N(C)C)c3)cc2C1=O	1	/	/	/	/
COc1ccc(NC(=O)C(Cl)=C(Cl)Cl)cn1	5	25	0	26	/
CN(C)C(=O)c1ccc(-c2cccc(-c3nc(C(=O)N(C)C)cc4c3[C@H](CCO)N([S@@](=O)C(C)(C)C)C4)c2)cc1	0	/	/	/	/
CC1(C)Cc2nc3oc4c(=O)n(CC(=O)Nc5ccccc5)cnc4c3cc2CO1	1	2	0	-4	/
COc1ccc2c3c([nH]c2c1)[C@H](CO)N(C(=O)CN(C)C)CC31CCN(CC2CCCC2)CC1	0	/	/	/	/
c1ccc(N2CCN(c3cnc4ccccc4n3)CC2)cc1	/	-185	2	-152	-98
COc1cc(/C=N/NS(=O)(=O)c2ccc(C)cc2)ccc1OCc1cccc(C(=O)O)c1	-1	23	-3	62*	13
CCN(c1ccc(OC)cc1)S(=O)(=O)c1ccc(-c2cc(C)no2)s1	2	-8	2	31	/
CCCCn1c2c(c(=N)c3c1CCC3)CCC2	/	-1	/	58*	48*
O=C(c1ccc2ncsc2c1)N1CCN(c2cccc(C(F)(F)F)c2)CC1	8	-176	/	55*	2
CCCNC(=O)N1CC2(CCN(Cc3cccnc3)CC2)c2c(n(C)c3cc(OC)ccc23)[C@@H]1CO	1	/	/	/	/
O=C(c1ccc(Cl)cc1)c1cc([N+](=O)[O-])ccc1N1CCOCC1	2	8	-1	70*	41
CC(Oc1cc2oc(=O)cc(-c3ccccc3)c2cc1Cl)C(=O)NCC1CCC(C(=O)O)CC1 (stereo not drawn)	2	15	0	-10	/
N=c1c2c(-c3ccccc3)c(-c3ccccc3)n(Cc3ccco3)c2ncn1Cc1ccco1	/	-89	1	8	/
CCCC(=NCCc1c(C)[nH]c2ccccc12)C1=C(O)CC(c2ccccc2)CC1=O (stereo not drawn)	/	-61	-1	54*	15
O=C(Nc1ccccc1)c1ccc2ccccc2n1	-4	-22	4	-168	-92
CC(C)c1c(C(=O)N/N=C/c2ccc3c(c2)OCO3)nnn1-c1nonc1N	-1	11	0	13	/
O=C(Nc1ccc2c(c1)OCCO2)c1ccc2ccccc2n1	3	-119	/	-165	-111
CC(C)(C)c1ccc(C(=O)Nc2ccc(Oc3cccnc3)nc2)cc1	1	-38	0	52*	48
O=C(c1ccccc1)c1cc([N+](=O)[O-])ccc1N1CCOCC1	/	-8	-2	51*	49*
CN(C)NC1=CC(=[N+]2CCCC2)CC(C)(C)C1	2	-5	0	-1	/
O=c1c2ccccc2oc2cc(NCCCN3CCOCC3)ccc12	1	-219	8	-184	-53
SMILES	CFTR F508del cor	697 NFkB inh	HIF activator	Jurkat NFkB inh	Jurkat NFkB conf
O=C(NCCc1ccccc1)c1ccc2c(c1)OCCO2	2	22	-7	54*	70*
COC(=O)c1c(NC(=O)c2ccc([N+](=O)[O-])o2)sc2c1CCN(C(C)C)C2	6	-86	-4	66*	43
COc1cccc(S(=O)(=O)N[C@H]2C=C[C@@H](CC(=O)NC3Cc4ccccc4C3)O[C@H]2CO)c1	5	/	/	/	/
CCN(CC)S(=O)(=O)c1ccc(N/N=C/c2cc(OC)ccc2O)nc1	/	-57	?	52*	-3
C/C=C/c1cnc2c(c1)C(=O)N([C@H](C)CO)C[C@H](C)[C@H](CN(C)C(=O)NC1CCCC1)O2	2	/	/	/	/
Oc1cc2c(cc1O)[C@@H](c1ccccc1)CNCC2	0	/	/	/	/
COc1ccc2c3c(n(C)c2c1)[C@H](CO)N(C(=O)Nc1ccc(F)cc1)CC31CCN(S(=O)(=O)c2cccs2)CC1	1	/	/	/	/
FC(F)(F)c1cc(Cl)c2nc(-c3ccccc3)cn2c1	/	-191	3	-150	/
O=C(N/N=C/c1ccc(F)cc1)c1cc(-c2ccc3c(c2)OCO3)n[nH]1	0	-11	?	-10	/
C[C@@H]1CCCCO[C@H](CN(C)S(=O)(=O)c2ccc(Cl)cc2)[C@H](C)CN([C@@H](C)CO)C(=O)c2cc(NC(=O)c3ccncc3)ccc2O1	1	/	/	/	/
CCCN(C)C[C@H]1OCCCC[C@@H](C)Oc2ccc(NC(=O)NC(C)C)cc2C(=O)N([C@@H](C)CO)C[C@H]1C	0	/	/	/	/
CC1Cc2ccccc2N1C(=O)/C=C/c1cccc(F)c1 (stereo not drawn)	0	-127	5	-176	-102
CNC[C@@H]1Oc2cc(-c3ccccc3F)ccc2S(=O)(=O)N([C@@H](C)CO)C[C@@H]1C	1	/	/	/	/
O=C(CN1CCOCC1)N[C@H]1CC[C@H](CCn2cc(C3CCCC3)nn2)O[C@@H]1CO	-1	/	/	/	/
COC(=O)c1[nH]c2ccc(F)cc2c1NS(=O)(=O)c1ccc(OC)cc1	/	-44	0	66*	47*
O=C(Nc1ccc2nsnc2c1)c1ccc2c(c1)OCO2	-3	-159	/	-166	-72
Cn1c(SC2=CS(=O)(=O)c3ccccc32)nc2ccccc21	/	-88	7	74*	39
Cc1ccc(S(=O)(=O)Nc2cccc3cccnc23)cc1	/	-14	0	92*	20
CCNC(=O)C[C@H]1CC[C@H]2[C@@H](COC[C@@H](O)CN2Cc2ccncc2)O1	1	/	/	/	/
CCCN(C)C[C@H]1OCCCC[C@@H](C)Oc2ccc(NS(=O)(=O)c3ccccc3)cc2C(=O)N([C@@H](C)CO)C[C@H]1C	-3	/	/	/	/
C[C@H]1CN([C@@H](C)CO)C(=O)c2cc(C#Cc3ccncc3)cnc2O[C@@H]1CN(C)CC1CCCCC1	0	/	/	/	/
CC1(C)CC2CC(C)(CN2S(=O)(=O)c2ccc(C(=O)Nc3ccc(Cl)c(S(=O)(=O)N4CCOCC4)c3)cc2)C1 (stereo not drawn)	/	5	-1	49	/
CCn1c(C)cc(C(=O)CN2C(=O)c3ccccc3S2(=O)=O)c1C	2	20	/	69*	39
CCN(CC)c1ccc(/C=N/NC(=O)c2ccc3nc[nH]c3c2)c(O)c1	/	-18	96*	55*	6
Cc1cc(/C=N/n2cnnc2)c(C)n1-c1ccc(OCc2ccc(Cl)cc2)cc1	/	4	-1	52*	23
OC[C@@H]1[C@H](c2ccc(C3=CCCC3)cc2)[C@H]2CN(CCC(F)(F)F)CCCCN12	2	/	/	/	/
CCN1C(=O)[C@H]2[C@@H](c3ccc(-c4ccc(OC)cc4)c(OC)c3)N[C@@](C)(C(=O)OC)[C@H]2C1=O	3	-12	0	-9	/
COc1ccc(NC(=O)c2cc3n(n2)C(C(F)(F)F)CC(c2ccc4c(c2)OCO4)N3)cc1OC (stereo not drawn)	/	12	/	4	/
O=c1c2ccccc2nc2n1CCc1c-2[nH]c2ccccc12	-5	-176	/	-194	-85
Nc1nc(CSc2n[nH]c(-c3ccccc3)n2)nc(Nc2ccccc2)n1	/	-34	-1	-1	/

Screening results as filed in PubChem.
